Our source for the INHIBITION values is ChEMBL document CHEMBL4513216, “Probing the Open Global Health Chemical Diversity Library for Multistage-Active Starting Points for Next-Generation Antimalarials” (ACS Infect Dis, 2020).

In all, about 69,000 compounds went through this assay and about 8,600 (12%) showed an effect of 50% or more. The full list was thinned out, with strong results kept by preference.

This test deals with Plasmodium berghei. Put plainly: Screen against P. berghei liver stage (PbLuc), transformed with Luciferase, at 10uM. Particulars: tested at 10 uM. Type of test: functional, HepG2.
`O=C(Nc1ccc(Cl)cn1)C1CCCN(CCc2ccccn2)C1` (stereo unspecified): the INHIBITION turned out to be 48.3%.
In the case of `COc1ccc(CC(=O)N2CCCCC2Cn2cccn2)cc1` (stereo unspecified), the INHIBITION turned out to be -8.11%.
As for `O=C(CC1CC2(CCNCC2)c2ccccc21)NCC1CC1` (stereo unspecified), the INHIBITION came to 57.5%.
Then `Cc1noc(C(C)N2CCc3[nH]c4ccc(Cl)cc4c3C2)n1` (stereo unspecified), with 28.7%.
The result for `COC[C@]1(O)CCN(Cc2cnc(N3CCOCC3)nc2)CC1(C)C` reads 32.3%.
Regarding `CN(C)S(=O)(=O)c1ccc(-c2nc(C#N)c(NC3CC3)o2)o1`, the INHIBITION stood at 15.4%.
Then `c1ccc(C2CCCN(c3cncc(-n4cccn4)n3)CC2)cc1` (stereo unspecified), with 90.2%.
With `COc1ncccc1CNC(=O)Nc1cc(C)nn1C`, the INHIBITION came out at 29.7%.
Regarding `COCCC(=O)N1CCN(CC(C)C)c2nc(C)ccc2C1`, the INHIBITION came to 7.24%.
Turning to `c1ccc(N2CCCC2)c(NCc2ccncc2)c1`, the INHIBITION is recorded as 75.7%.
Then `Cc1sc(CN)nc1-c1ccc(Cl)cc1`, with 5.11%; and `COCCC1(CO)CCCN(C(=O)c2cc(Cl)ccc2F)C1` (stereo unspecified), with -2.43%.
The result for `CCC1CN(C)c2ccccc2CN1C(=O)Nc1ccccc1OC` (stereo unspecified) reads 63.5%.
In the case of `Cc1nc(CN2C[C@@H](NC(=O)C3CCC3)[C@H]3COC[C@H]32)cs1`, the INHIBITION was -10.5%.
Then `O=C(NCCC1CCN(CC(F)(F)F)CC1)C1COCCO1` (stereo unspecified), with 21.8%; and `O=C(CCN1CCOCC1)Nc1cccc(CNCc2ccsc2)c1`, with -1.79%.
With `COc1ccc(-c2nnsc2C(=O)N2CCSCC2)cc1`, the INHIBITION is recorded as 26.4%.
The result for `Cc1cc(Br)c(O)c(-c2nc(N3CCCCC3)sc2C)c1` reads 64.9%; that for `O=C(CSC1CCc2ccccc2NC1=O)NC1CC1` (stereo unspecified), -41.4%.
Then `O=C(c1ccccc1)N1CCC[C@]2(C[C@@H](OCc3ccccn3)CO2)C1`, with 49.7%.
The result for `CCOCC(=O)Nc1ncn(Cc2cccc(Br)c2)n1` reads 61.8%; that for `Cc1nccn1[C@@H]1CC[C@@H](NC(=O)Cn2c(C)nc3ccccc32)[C@H]1O`, 23.9%; that for `CC(O)CN1CCN(C(=O)c2cnn(-c3ccccc3Cl)c2)CC1` (stereo unspecified), 32%.
Consider `Cc1nnc(CN(Cc2cccc3c2OCO3)CC2CCCO2)n1C` (stereo unspecified), for which the INHIBITION was found to be -31.5%.
With `CSCC(C)(O)CNS(=O)(=O)c1ccc(F)cc1` (stereo unspecified), the INHIBITION is recorded as 12.3%.
On to `O=C(O)c1cnc(N2CCCC2)nc1COc1ccccc1`, for which the INHIBITION is listed as -14.8%.
Then `Cc1cc(NC(=O)CN2CCc3cncnc3C2)no1`, with 16.8%.
With `CCN(c1cc(C)cc(C)c1)S(=O)(=O)c1cc(C(=O)O)cs1`, the INHIBITION was 42.9%.
`C=C(C)CN1CCCC1c1nc(Cc2ccc(F)cc2)no1` (stereo unspecified): the INHIBITION is recorded as 61.1%.
Then `COc1cccc(CN(C)C(=O)NCc2c(C)cc(C)[nH]c2=O)c1`, with 22.3%.
Then `COCc1nc(C(=O)N2CCCC2c2cc(C)no2)cs1` (stereo unspecified), with -3.2%.
